Screening data: PubChem BioAssay, National Center for Advancing Translational Sciences (NCATS)
Hits are enriched below; roughly 2.4% of the tested compounds scored in any of these assays.
D2 PAM-1 – HTS Assay for Positive Allosteric Modulators of the Human D2 Dopamine Receptor: Primary Screen for Potentiators; HEK293 T-REx D2, calcium flux, EC20 dopamine potentiation; AID 485347, 2010; potentiation, % at 10 µM; 340,000 compounds, 0.34% hits;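 active means potentiation over 3 SD above the plate norm, cut at about 30% in these data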; further: 0% is about no effect
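Tetracycline-induced HEK293 T-REx cells force-coupled to calcium signalling expressed D2; compounds were pin-added after a 10 s baseline, read kinetically 180 s, then an EC20 dopamine challenge followed with a further 180 s calcium read.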
D2 ag-1 – Beta-Arrestin HTS for Positive Allosteric Modulators of the Human D2 Dopamine Receptor: Agonists | D(2) dopamine receptor (Homo sapiens), P14416 | DiscoveRx PathHunter D2 beta-arrestin, luminescence, 90 min; 100% = 57 uM dopamine signal | activation, % (concentration not given with the values) | 360,000 compounds, 0.084% hits | AID 624465, 2012; in the data active means activation above about 40%; inconclusive means between about 15% and that limit
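Agonist mode: compounds alone added to overnight-plated D2 PathHunter cells for 90 min at 37 C, with 57 uM final dopamine (EC100) defining full response. Beta-arrestin recruitment detected by chemiluminescent reagent, read after 1 h at ambient temperature.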
D2 PAM-2 – Beta-Arrestin HTS for Positive Allosteric Modulators of the Human D2 Dopamine Receptor: Potentiators; D(2) dopamine receptor (Homo sapiens), P14416; DiscoveRx D2 beta-arrestin cells, luminescence, 90 min; 100% = 57 uM dopamine signal; potentiation, % (test concentration not listed); 360,000 compounds, 0.23% hits; AID 624464, 2012; in the data active means potentiation above about 50%; inconclusive means mostly about 30% to 49%
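PathHunter beta-arrestin assay in DiscoveRx D2 cells. Compounds were added with an EC20 of dopamine (50 nM final) for 90 min at 37 deg C. Luminescence was read 1 h after detection reagent, with 57 uM dopamine as the EC100 control.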
D2 antagonist – HTS Assay for Allosteric Antagonists of the Human D2 Dopamine Receptor: Primary Screen for Antagonists. D(2) dopamine receptor (Homo sapiens), P14416. HEK293 TREx D2 cells, calcium flux, dopamine EC80. inhibition, % at 10 µM. 340,000 compounds, 2% hits. AID 485344, 2010; in the data active means inhibition above about 30%; inactive means below that, where a call was filed; further: 0% is about no effect
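Tetracycline-induced HEK293 TREx cells expressing D2 receptor forced-coupled to calcium signalling, loaded with no-wash calcium dye. Compounds added and calcium flux read 180 s, then dopamine added at EC80 and read a further 180 s.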
D2 ag-2 – HTS Assay for Allosteric Agonists of the Human D2 Dopamine Receptor: Primary Screen for Agonists | 340,000 compounds, 0.53% hits | activation, % at 2 µM | HEK293 T-REx D2 cells, calcium flux agonist mode | D(2) dopamine receptor (Homo sapiens), P14416;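 active means activation over 3 SD above normal in the single-dose calcium agonist read, cut at about 30% in these data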; further: 0% is about no effect
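Agonism scored from kinetic calcium signal (1 read/sec, 180 s) following compound pin transfer, after a 10 s baseline. Cells: HEK293 Trex line expressing inducible D2 receptor coupled to calcium, dye-loaded after overnight culture at 30 C.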
D3 ag – qHTS of D3 Dopamine Receptor Agonist: D3 Dopamine Receptor B-arrestin Agonist Confirmatory Assay | shares compounds with D2 ag-2 | 2,300 compounds, 4% hits | Potency, µM (doses to about 76.9 µM), without a hit: at the highest dose activation, most hits filed as activators | DiscoveRx D3 beta-arrestin cells, luminescence, 90 min;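 further: potency means the concentration at half of the fitted maximal effect; 100% = dopamine control response; nearly all actives have a fitted effect of over 70% in size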
Target sequence (P35462 whole entry, looked up): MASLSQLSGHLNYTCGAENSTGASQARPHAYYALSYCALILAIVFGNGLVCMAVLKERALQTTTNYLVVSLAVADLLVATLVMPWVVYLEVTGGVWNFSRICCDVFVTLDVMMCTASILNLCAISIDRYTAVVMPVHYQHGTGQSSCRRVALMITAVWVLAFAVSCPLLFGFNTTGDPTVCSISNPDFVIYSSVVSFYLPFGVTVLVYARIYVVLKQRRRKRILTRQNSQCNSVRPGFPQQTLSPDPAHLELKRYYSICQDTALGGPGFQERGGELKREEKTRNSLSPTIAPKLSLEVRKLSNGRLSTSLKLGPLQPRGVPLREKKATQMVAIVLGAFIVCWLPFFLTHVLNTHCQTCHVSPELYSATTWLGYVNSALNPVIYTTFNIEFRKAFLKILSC
D2 ag-3 – qHTS of D3 Dopamine Receptor Agonist: D2 Dopamine Receptor B-arrestin Agonist Counterscreen | 2,300 compounds, 5.9% hits | shares compounds with D2 ag-2 | DiscoveRx PathHunter D2 beta-arrestin, luminescence, 90 min; response scale: percent relative to full dopamine signal | Potency, µM (titrated, usually from 76.9 µM), for the others: top-dose activation, usual class: activators | AID 720507, 2013; further: potency means the concentration at half of the fitted maximal effect; % of control where 0% means no effect; nearly all actives have a fitted effect of over 70% in size
An asterisk follows results filed as active; ? = inconclusive; / = not tested or not shown; ! = a repeat was not active. Unless noted, the call rests on the fitted dose curve; in most records, active means well fitted activation curve with a large enough effect; inconclusive means small, poorly fitted or top-dose-only effect; inactive means flat fitted curve, though single readings scatter.

SMILES	D2 PAM-1	D2 ag-1	D2 PAM-2	D2 antagonist	D2 ag-2	D3 ag	D2 ag-3
COc1ccc(C)cc1NC(=O)CN1CCN(c2ccccn2)CC1	-18	11	0	-3	53*	13%	21%
Cc1ncc(CO)c2c1Oc1nc(-c3ccc(F)cc3)nc(SCC(=O)N3CCCCC3)c1C2	0	/	/	/	1	/	/
O=C(CN1CCN(Cc2ccccc2)CC1)NCCNc1ccc([N+](=O)[O-])cn1	6	-4	-2	-8	1	/	/
CCC1(c2ccccc2)NC(=O)N(CC(=O)NNC(=O)CCN2CCN(c3ccccc3)CC2)C1=O (configuration not stated)	-41	12	-10	89*	68*	11%	21%
O=C(NCCCN1CCN(c2cccc(Cl)c2)CC1)C1CCC(=O)N1Cc1ccccc1Cl (configuration not stated)	-23	2	-49	40*	50*	6%	?
CCS(=O)(=O)c1ncc(Cl)c(C(=O)N2CCN(c3cccc(Cl)c3)CC2)n1	-5	/	/	/	9	/	/
CN(Cc1ccc(Cl)cc1)C(=O)c1ccccc1SCC(=O)N1CCCC1	-1	-10	-26	/	/	-2%	-2%
CC(CN1CCN(Cc2ccccc2)CC1)c1ccccc1 (configuration not stated)	1	-4	-64	0	0	/	/
O=C(CN1C(=O)COc2ccc(S(=O)(=O)N3CCOCC3)cc21)N1CCN(c2ccc(Cl)cc2)CC1	-6	/	/	/	1	/	/
Cc1cn2c(=O)c(S(=O)(=O)NCCc3ccccc3)c(C)nc2s1	-1	/	/	/	0	/	/
COc1ccc(C(=O)N/N=C/c2cn[nH]c2-c2ccc(OC)cc2OC)cc1	-30	-5	-37	5	-2	/	/
Cc1cccc(NC(=O)COc2ccccc2C(=O)NC(C)c2ccccc2)c1 (configuration not stated)	-17	7	-19	-5	49*	?	9%
COc1ccccc1NC(=O)CSC1=Nc2ccccc2C2=NC(Cc3ccccc3)C(=O)N12 (configuration not stated)	7	/	/	/	-4	/	/
Nc1ccn(CC(=O)NCCNc2ccc([N+](=O)[O-])cn2)c(=O)n1	-11	-4	-6	-1	0	-7%	-5%
COc1ccc(-c2noc(CCC(=O)NCCN3CCN(c4ccccc4F)CC3)n2)cc1	-27	-1	-32	65*	41*	-1%	18%
Cc1cccc(C)c1NC(=O)NCCCN1CCN(c2ccccc2)CC1	-29	?	-12	72*	74*!	?	?
COc1ccc(NC(=O)CSc2nc3c(oc4ccccc43)c(=O)n2Cc2ccco2)cc1Cl	10	/	/	/	1	/	/
CCS(=O)(=O)N1CCN(C(C)CCc2ccccc2)CC1 (configuration not stated)	-21	13	3	28	61*	?	?
CCOc1ccc(OCc2cccc(C(=O)O)c2)cc1	-1	3	-1	-16	0	/	/
CNC(=O)N(O)C1N(/N=C/c2ccc(C)cc2)C(=S)SC1(C)C (configuration not stated)	-4	-4	-10	-4	0	/	/
Cc1cc(NC(=O)CSCC(=O)Nc2cc(C(F)(F)F)ccc2N2CCOCC2)no1	7	3	-4	-19	0	-6%	-2%
CC(=O)c1ccccc1OCC(O)CN1CCN(c2ccccn2)CC1 (configuration not stated)	0	11	-6	15	0	/	/
CC(=O)CC(C)(C)Nc1nc2ccc([N+](=O)[O-])cc2o1	2	-2	-6	39*	0	-8%	-2%
Cc1c(CC(=O)NCCc2ccccc2)c(=O)oc2c(C)c3occ(C(C)(C)C)c3cc12	/	/	/	/	0	/	/
CCCN(CCC)CCCNC(=O)CC(C(=O)N1CCc2ccccc21)n1ccnc1 (configuration not stated)	-17	2	2	-11	8	-17%	-2%
SMILES	D2 PAM-1	D2 ag-1	D2 PAM-2	D2 antagonist	D2 ag-2	D3 ag	D2 ag-3
Cc1c(C)n(Cc2ccc(F)cc2)c2ccc(C(=O)N3CCN(c4ccc(F)cc4)CC3)cc12	-3	/	/	/	/	/	/
Cc1ccc(NC(=O)c2ccc(CN3CCc4ccccc4C3)cc2)cc1	-17	-9	-41	17	1	/	/
C=CCN(CC=C)CCOc1ccccc1	-24	-2	-23	-12	53*	3%	8%
Cc1ccc(Cl)cc1-n1c(=O)c2sc3ccccc3c2n(CC(=O)NC2CCCCC2)c1=O	0	/	/	/	1	/	/
CCOC(=O)c1c(NC(=S)Nc2ccccc2)sc2c1CCN(CC)C2	-14	0	-23	-3	8	-17%	-2%
N#Cc1c(-c2ccccc2)cc(-c2ccccc2)nc1SCC(O)CS(=O)(=O)Cc1ccccc1 (configuration not stated)	0	/	/	/	/	/	/
COC(=O)C1=C(C(=O)OC)[C@@H]2N(C)c3ccc(OC)cc3[C@@]23C[C@@H](C(=O)OC)N(S(=O)(=O)c2ccc([N+](=O)[O-])cc2)C3=N1	-7	?	3	5	1	/	/
CCCN1CCc2c(sc(NC(=O)c3ccc(S(=O)(=O)N4CCN(C(=O)OCC)CC4)cc3)c2C(N)=O)C1	-13	-3	-9	-22	47*	-9%	-4%
CC(C)(C)C(=O)NC(=S)NNC(=O)c1ccncc1	-7	-1	-2	12	-1	/	/
CN(C)S(=O)(=O)c1cc(NC(=O)CN2CCN(c3ccccc3)CC2)ccc1Cl	-19	?	15	64*	71*	50µM*	?
CC(C)SCCCCOc1ccc2ccccc2c1	-10	-1	-4	-23	2	-23%	1%
Nc1ccc(-c2nc3cc([N+](=O)[O-])ccc3o2)cc1	18	-3	-12	-6	1	17%	7%
Cc1ccc(S(=O)(=O)Nc2ccc3c(c2)nc(CCN2CCN(c4ccccn4)CC2)n3C)cc1	-6	7	-25	51*	0	8%	25%
